High-throughput results from PubChem BioAssay.
Only some compounds are listed: those with a hit (about 2.7% of all), similar ones and a draw of the others.
HEK293 tox: cytotoxic in the GLP-1 receptor inverse agonist counter-screen. 410,000 tested, 0.13% active. HEK293 cAMP-luciferase reporter cells, luminescence, 24 h. Potency, µM (series often up to 38.3 µM), inactives show at the highest dose activity change, negative = inhibition, usual class: inhibitors;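 further: loss of luciferase light is scored as toxicity; on the % scale 0 is the no-effect control and ±100 the full control effect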
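Cells in DMEM/10% Nu serum/1% pen-strep, 1536-well format. Pre-incubated 12 h, dosed with 23 nL compound, incubated a further 24 h. Luciferase detection, 12 min at room temp, luminescence.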
rTrxR1 inhibitor: inhibitors of rat thioredoxin reductase 1. O89049. recombinant rTrxR1, NADPH fluorescence consumption, selenite substrate. Potency, µM (series often up to 114 µM), inactives show top-dose activity change, negative = inhibition, most hits filed as inhibitors. 390,000 tested, 1% active. AID 588453; further: on the % scale 0 is the no-effect control and ±100 the full control effect; nearly all actives have a fitted effect of over 65% in size
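Rat TrxR1 (90 nM in the dispensed reagent) was pre-reduced with 400 uM NADPH for 5 min at room temperature, then incubated with compound for 15 min. After 400 uM selenite was added, NADPH fluorescence (Ex 340/Em 450 nm) was followed for 8 min.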
GLP-1R inv ag: acts as inverse agonist at human GLP-1 receptor | HEK293 GLP-1R CRE-luciferase, luminescence, 24 h; GLP-1R form is constitutively active | Potency, µM (highest dose often 38.3 µM), for the others: at the highest dose activity change, negative = inhibition, hits mostly inhibitors | 410,000 tested, 1.6% active | AID 624417; further: on the % scale 0 is the no-effect control and ±100 the full control effect; nearly all actives have a fitted effect of over 55% in size
Target sequence (P43220 whole entry, looked up): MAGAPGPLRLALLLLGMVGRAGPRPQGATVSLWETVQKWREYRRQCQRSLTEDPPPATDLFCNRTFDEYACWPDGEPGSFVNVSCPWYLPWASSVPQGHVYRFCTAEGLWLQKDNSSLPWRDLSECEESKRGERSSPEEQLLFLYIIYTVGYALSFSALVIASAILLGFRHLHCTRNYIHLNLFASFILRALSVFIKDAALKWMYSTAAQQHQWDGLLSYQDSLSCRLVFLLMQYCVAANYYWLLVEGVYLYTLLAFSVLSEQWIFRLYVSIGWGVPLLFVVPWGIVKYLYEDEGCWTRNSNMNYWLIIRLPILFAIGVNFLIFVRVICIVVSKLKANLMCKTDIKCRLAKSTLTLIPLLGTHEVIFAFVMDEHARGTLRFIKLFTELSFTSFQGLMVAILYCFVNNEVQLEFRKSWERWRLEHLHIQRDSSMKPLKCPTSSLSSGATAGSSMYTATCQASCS
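Cells are plated, allowed 12 hours at 37 deg C, then treated with compounds for 24 hr before luciferase detection reagent is added and luminescence is read after 12 min at room temperature. The HEK293 line carries constitutively active GLP-1R with a cAMP-responsive reporter.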
GLP1R ag: agonists of human GLP-1 receptor; P43220; AID 624172; Potency, µM (series often up to 45.6 µM), without a hit: at the highest dose activation, most hits filed as activators; 380,000 tested, 0.007% active; HEK293 GLP-1R CRE-luciferase, luminescence, 4-6 h; cells express a hypersensitive GLP-1R form; further: % of control where 0% means no effect
mIDH1 inhibitor: human IDH1 R132H inhibition. O75874. IDH1-R132H enzyme, NADPH consumption, diaphorase/resazurin fluorescence. Potency, µM (titrated, usually from 76.6 µM), inactives show at the highest dose activity change, negative = inhibition, actives largely listed as inhibitors. 390,000 tested, 0.093% active. AID 602179; further: on the % scale 0 is the no-effect control and ±100 the full control effect; nearly all actives have a fitted effect of over 65% in size
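IDH1-R132H (0.5 ug/mL) preincubated 30 min with compound, then NADPH (0.016 mM) and alpha-KG (2 mM) added; 80 min at RT, pH 7.5. Remaining NADPH coupled via diaphorase/resazurin to fluorescence (540/590 nm); concentration-response curves normalized to no-enzyme control.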
TrxR1 substrate: rat thioredoxin reductase 1 substrate activity; purified TrxR1 substrate turnover, NADPH consumption readout; Potency, µM (titrated, usually from 114 µM), inactives show at the highest dose activity change, negative = substrate turnover; 390,000 tested, 0.01% active; AID 588456; further: on the % scale 0 is the no-effect control and ±100 the full control effect; nearly all actives have a fitted effect of over 50% in size
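Rat TrxR1, dispensed at 90 nM, was prereduced with 400 uM NADPH (final) for 5 min at ~22 deg C, then incubated with compound 15 min before 400 uM selenite. A first-read NADPH fluorescence drop versus no-compound background flagged substrates.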
* marks the source's active call; other numbers are inactive results; [ ] = another dose, or the depositor's remark. The call rests on the fitted dose curve; in most records, active means well fitted curve in the direction sought with a large enough effect; inconclusive means small, poorly fitted or top-dose-only effect, or another doubt; inactive means no such curve, though single readings can be large; an effect the other way counts as inactive or inconclusive. Potency means the concentration at half of the fitted maximal effect.

For O=C(COc1ccc(Br)cc1CO)Nc1ccc(S(=O)(=O)N2CCCCC2)cc1 the results were HEK293 tox -1%, rTrxR1 inhibitor 11%, GLP-1R inv ag 10µM*, GLP1R ag -3%, mIDH1 inhibitor 0% and TrxR1 substrate 5%.
CC(C)CNC(=O)c1ccccc1NC(=O)CCSc1ccccc1 was read as HEK293 tox -9%, rTrxR1 inhibitor 25%, GLP-1R inv ag 7.1µM*, GLP1R ag 25%, mIDH1 inhibitor 0% and TrxR1 substrate 9%.
`CC(O)CN(C)CC/C=C1/c2ccccc2CSc2ccccc21` (stereo unspecified) gave HEK293 tox 0%, rTrxR1 inhibitor -6%, GLP-1R inv ag inconclusive, GLP1R ag -2%, mIDH1 inhibitor -1% and TrxR1 substrate -12%.
COc1cccc(CNC(=O)CN(c2cc(C)cc(C)c2)S(=O)(=O)c2c(C)noc2C)c1 was read as HEK293 tox 1%, rTrxR1 inhibitor 0%, GLP-1R inv ag 10µM*, GLP1R ag 0%, mIDH1 inhibitor 4% and TrxR1 substrate -3%.
For O=C(/C=C/c1ccc(C(F)(F)F)cc1)OC(C(=O)NC1CC1)c1ccccc1 (stereo unspecified) the results were rTrxR1 inhibitor 9% and TrxR1 substrate 4%[0.0914 µM].
For CCOc1ccc(C(=O)Nc2ccc3nc(N(CC)CC)cc(C)c3c2)cc1 the results were HEK293 tox -9%, rTrxR1 inhibitor 10%, GLP-1R inv ag inconclusive, GLP1R ag 1%, mIDH1 inhibitor -9% and TrxR1 substrate 7%[2.29 µM].
Screening C[C@H](CO)N1C[C@H](C)[C@H](CN(C)S(=O)(=O)c2cccc(F)c2)OCc2ccccc2-c2c(n(C)c3ccccc23)C1=O returned HEK293 tox -28%, GLP-1R inv ag 11µM*, GLP1R ag 8% and mIDH1 inhibitor -5%.
For COc1ccc(-c2nc(S(=O)(=O)c3ccccc3)c(N3CCOCC3)o2)cc1 the results were HEK293 tox 18%, rTrxR1 inhibitor 40µM*, GLP-1R inv ag -11%, GLP1R ag 1%, mIDH1 inhibitor -6% and TrxR1 substrate -3%.
For COCCNC(=O)CSc1nnc2[nH]c(=O)cc(C)n12 the results were HEK293 tox 7%, rTrxR1 inhibitor 9%[57.1 µM], GLP-1R inv ag 1%, mIDH1 inhibitor -6% and TrxR1 substrate 0%[57.1 µM].
Screening CCOc1ccc(NS(=O)(=O)c2cccc(C(=O)N3CCN(C/C=C/c4ccccc4)CC3)c2)cc1 returned HEK293 tox -29%, rTrxR1 inhibitor -6%, GLP-1R inv ag 10µM*, GLP1R ag -11%, mIDH1 inhibitor -4% and TrxR1 substrate -8%.
For Cc1ccc(S(=O)(=O)N2CCN(c3nc(-c4cccnc4)nc4ccccc34)CC2)cc1 the results were rTrxR1 inhibitor -29% and TrxR1 substrate 3%.
For CCN(CC)C(=O)c1ccc2nc(-c3ccccc3)c(-c3ccccc3)nc2c1 the results were HEK293 tox 6%, rTrxR1 inhibitor -17%, GLP-1R inv ag 5µM*, GLP1R ag 2%, mIDH1 inhibitor -4% and TrxR1 substrate 80%.
Screening O=C(Nc1ccn(Cc2ccccc2F)n1)c1ccc(COc2cccc(Br)c2)cc1 returned HEK293 tox -2%, rTrxR1 inhibitor 1%, GLP-1R inv ag 3.2µM*, GLP1R ag -11%, mIDH1 inhibitor -2% and TrxR1 substrate -3%.
`O=C(NCCn1cc(SCc2ccc(C(F)(F)F)cc2)c2ccccc21)c1cccs1` gave HEK293 tox -8%, rTrxR1 inhibitor 1%, GLP-1R inv ag 11µM*, GLP1R ag -5%, mIDH1 inhibitor 9% and TrxR1 substrate -7%.
`CC(CCCN(C)C)C(Cc1ccccc1)c1ccccc1` (stereo unspecified) gave HEK293 tox -8%, rTrxR1 inhibitor 21%[11.4 µM], GLP-1R inv ag 11µM*, GLP1R ag 4%, mIDH1 inhibitor 2% and TrxR1 substrate 7%[11.4 µM].
For Cc1ccc(C(=O)NC(=C(Cl)Cl)S(=O)(=O)c2ccc(Cl)cc2)cc1 the results were HEK293 tox inconclusive, rTrxR1 inhibitor 32µM*, GLP-1R inv ag inconclusive, GLP1R ag -3%, mIDH1 inhibitor 3% and TrxR1 substrate -11%.
For Cc1cccc2cc(CNCC3CCCO3)c(Cl)nc12 (stereo unspecified) the results were HEK293 tox 10%, rTrxR1 inhibitor 22%[57.1 µM], GLP-1R inv ag -1%, GLP1R ag 7%, mIDH1 inhibitor 6% and TrxR1 substrate 7%[57.1 µM].
For COc1ccc(-n2cc(CN3CCCC3)c(-c3cccc(F)c3)n2)cc1 the results were HEK293 tox inconclusive, rTrxR1 inhibitor 31%[57.1 µM], GLP-1R inv ag inconclusive, GLP1R ag 15%, mIDH1 inhibitor 0% and TrxR1 substrate 8%[57.1 µM].
`CCN(CC)S(=O)(=O)c1ccc(N2CCc3ccccc3C2)nc1` gave HEK293 tox 3%, rTrxR1 inhibitor 8%, GLP-1R inv ag inconclusive, GLP1R ag 5%, mIDH1 inhibitor 7% and TrxR1 substrate 4%.
`c1ccc(-n2cc(CN3CCCC3)c(-c3ccc4c(c3)OCO4)n2)cc1` gave HEK293 tox -6%, rTrxR1 inhibitor 36%, GLP-1R inv ag inconclusive, GLP1R ag -1%, mIDH1 inhibitor 9% and TrxR1 substrate 25%.
`C=CCNc1nc(-c2ccccc2)c(C(=O)OCC)cc1C#N` gave HEK293 tox inconclusive, rTrxR1 inhibitor 9%[57.1 µM], GLP-1R inv ag 5µM*, GLP1R ag 25%, mIDH1 inhibitor 12% and TrxR1 substrate -6%.
c1ccc(-c2nc(SCC3CCCCO3)n[nH]2)cc1 (stereo unspecified) was read as rTrxR1 inhibitor 10% and TrxR1 substrate 2%.
Cc1cc(NS(=O)(=O)c2ccc(NC(=O)/C=C/c3ccco3)cc2)nc(C)n1 was read as HEK293 tox 11%, rTrxR1 inhibitor 13µM*, GLP-1R inv ag 17%, GLP1R ag 3%, mIDH1 inhibitor -1% and TrxR1 substrate -10%.
